Test results as given in paper PMC5540273 (PLoS ONE, 2017).

Experiments:
Conditions in all cases: concentration: 1 μM, replicates: in singlicate; n = 1
HIPK2 = test system: HIPK2
HIPK3 = test system: HIPK3
HIPK4 = test system: HIPK4
HPK1 = test system: HPK1
HUNK = test system: HUNK
ICK = test system: ICK
IGF1R = test system: IGF1R
IKK-alpha = test system: T1, IKK-alpha
T1 construct: gene CHUK

IKK-beta = test system: T2, IKK-beta
T2 construct: gene IKBKB

IKK-epsilon = test system: T3, IKK-epsilon
T3 construct: gene IKBKE
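Also: KINOMEscan kinase panel screen.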

SMILES	%Inh (HIPK2) [%]	%Inh (HIPK3) [%]	%Inh (HIPK4) [%]	%Inh (HPK1) [%]	%Inh (HUNK) [%]	%Inh (ICK) [%]	%Inh (IGF1R) [%]	%Inh (IKK-alpha) [%]	%Inh (IKK-beta) [%]	%Inh (IKK-epsilon) [%]
CSc1nn2c(=O)cc(N3CCOCC3)nc2n1Cc1cccc(Cl)c1Cl [GSK2347225]	0	17	2	25	25	0	0	0	0	28
O=C(NCCCN1CCCC1=O)c1cnc(NCc2cc(Cl)ccc2Cl)nc1NC1CCNCC1	0	0	13	20	0	0	0	0	0	0
COc1ccc(-c2oc3ncnc(N)c3c2-c2ccc(OC)cc2)cc1 [SB-589132]	25	3	0	40	8	0	0	49	4	6
FC(F)(F)c1ccc(-c2nn3ncccc3c2-c2ccnc(Nc3cccc(C(F)(F)F)c3)n2)cc1 [GW828205]	0	0	11	0	32	0	3	0	0	0
c1ccc(-c2ccc3c(-c4ccnc(Nc5ccc6c(c5)OCCO6)n4)cnn3n2)cc1 [GW818941]	0	0	21	47	0	8	9	21	14	6
Cc1ccc(NC(=O)c2cccc(C#N)c2)cc1-c1ccc(C(=O)Nc2ccncc2)cc1 [GSK1398463]	0	8	0	40	0	35	14	32	36	15
COc1cc2ncnc(Nc3ccc(OCc4ccccc4Br)c(Cl)c3)c2cc1OC.Cl [GI261590]	0	0	0	33	11	0	0	32	16	18
O=C(c1ccc(-c2cc(-c3c[nH]nc3-c3ccccn3)ccn2)cc1)N1CCCC1 [GW792479]	0	0	24	20	9	0	0	0	0	0
C[C@H]1CC[C@@H](C(=O)Nc2ccccc2)CN1c1cc(-c2ccc3c(N)n[nH]c3c2)nc(N)n1 [GSK2283293]	0	0	0	37	0	0	15	7	0	8
NC(=O)c1sc(-n2cnc3ccccc32)cc1OCc1ccccc1F [GSK1024306]	44	0	24	51	0	0	0	0	2	0
CCc1nc(-c2cccc(N(C)S(=O)(=O)c3ccccc3)c2)c(-c2ccnc(Nc3ccc(N4CCN(C(C)=O)CC4)nc3)n2)s1 [GSK1645895]	0	17	0	35	0	13	0	0	1	39
O=C(Nc1ccccc1)Nc1ccc(Oc2ccc3nccn3n2)cc1	0	0	4	0	9	0	0	0	0	0
CSc1ccc(NC2=C(c3ccccc3Cl)C(=O)NC2=O)cc1 [SB-342411]	0	31	0	0	0	40	6	0	0	44
Clc1ccc(-c2cc(-c3c[nH]nc3-c3ccccn3)ccn2)cc1 [GW681251]	0	19	0	24	6	0	4	0	28	3
CNc1nccc(-c2c(-c3ccc(F)cc3)ncn2C2CCN(C)CC2)n1 [SB-222903]	5	0	0	0	39	0	0	0	0	0
CN1CCC(n2cnc(-c3ccc(F)cc3)c2-c2ccnc(NC3CCNCC3)n2)CC1 [SB-229482]	45	0	0	27	0	45	0	0	0	0
Cl.O=S(=O)(c1cccc(F)c1)c1ccc(Nc2ncnc3cc(Br)sc23)cc1Cl [GSK306886]	0	23	0	29	57	0	0	0	41	0
